aSyn 5UTR act – Activators working through SNCA 5'UTR binding (MLPCN). AID 1814. activity score, % (tested at 7.5 µM), hits read low. 300,000 compounds, 7.1% hits. alpha-synuclein 5'UTR reporter, activators screen; in the data active = activity score below about -60%
* hit, by the source's call. The list is a sample of the results.

SMILES	aSyn 5UTR act
N/C(Cc1nc(-c2ccc(Cl)cc2)cs1)=N/O	-67*
COc1ccc(OCc2cnc(Cl)s2)cc1	-82*
COc1ccc(C2CC(c3ccc4ccccc4c3)=NN2C(=O)CN2CCC(C(N)=O)CC2)cc1 (stereo not given)	-134*
COc1ncccc1-c1nnn(-c2ccccc2)n1	-156*
CSc1nnc(-c2ccccc2N=Cc2c(C)[nH]n(-c3ccc4ccccc4c3)c2=O)c(=O)[nH]1	-73*
CCCC(=O)Nc1ccc(-c2csc(N/N=C\c3ccncc3)n2)cc1	-116*
C/C(=N\Nc1nc2ccccc2c(=O)n1O)c1ccco1	-119*
O=C(COc1ccc(F)cc1)Nc1nccs1	-91*
Cc1cc(-c2onc3ccc(Cl)cc23)ccc1O	-91*
CC(Oc1ccc(Cl)cc1Cl)c1nc(-c2ccccn2)no1 (stereo not given)	-129*
O=C(N/N=C/c1cnc2ccccc2n1)c1cccc(F)c1	-120*
O=c1[nH]cccc1-c1nc2ccccc2[nH]1	-132*
COc1ccc(/C=C/C(=O)OCC(=O)c2ccc3c(c2)NC(=O)CO3)c(OC)c1	42
O=C(CSc1ccc(-c2ccccc2)nn1)Nc1ccc2c(c1)OCCO2	-148*
CC1CCN(Cc2nc(-c3ccccc3)no2)CC1	-190*
CC(=O)Nc1ccc(-c2cc3ccccc3o2)cc1	-147*
CC(=O)c1ccc(NC(=O)Cc2ccsc2)cc1	-79*
CC1=NN(C(N)=S)C(=O)C1N=Nc1cccc(Cl)c1 (stereo not given)	-86*
COc1ccccc1/C=C/C=N/NC(=O)c1cnccn1	-69*
CC(C)c1ccc(C(=O)CSc2ncn[nH]2)cc1	-137*
Cc1nc(C)c(-c2ccc(SCc3ccccc3F)nn2)s1	-151*
N#CCc1ccc(NC(=O)Nc2cccc(Cl)c2)cc1	-143*
O=C(/C=C/c1ccc2c(c1)OCO2)c1ccc(F)cc1	-90*
COc1cccc(/C=N/Nc2nc3ccccc3[nH]2)c1OC	-106*
CNc1oc(-c2ccc(OCc3ccccc3)cc2)nc1C#N	-96*
SMILES	aSyn 5UTR act
ON=C1c2cc(OCCN3CCCCC3)ccc2-c2ccc(OCCN3CCCCC3)cc21	-189*
O=c1oc2ccccc2c(Nc2ccc3ccccc3c2)c1[N+](=O)[O-]	-94*
COc1ccc(OC)c(Nc2cc(C)nc3ccc(C)cc23)c1	63
COc1ccccc1-c1nnc(-c2ccc(N3CCOCC3)cc2)o1	-106*
CN(C)c1ccc(C(=O)OCC(=O)N2CCCCCC2)cc1	-65*
O=C(CCc1ccccc1)Nc1ccccc1[N+](=O)[O-]	-83*
CCOC(=O)c1ccccc1NC(=O)CSc1nc2ccccc2o1	-88*
CCCOc1ccc(-c2nc(OC)c3ccccc3n2)cc1	-85*
COc1ccccc1/C=C/C=N/NC(=O)c1ccccn1	-74*
Cc1nnnn1/C(=C\c1ccccc1)C(=O)OCC(=O)Nc1ccc(Cl)cc1F	-71*
CCOc1ccc2nc(NC(=O)c3ccc(OCC4CCCO4)cc3)sc2c1 (stereo not given)	-99*
N#CC1=C(SCC(=O)Nc2ccccc2)NC(=O)CC1c1ccc(O)cc1 (stereo not given)	-128*
Oc1ccc(-c2cn3ccccc3n2)cc1O	-124*
O=c1c2ccccc2nc2ccc(NCc3ccco3)nn12	-144*
N#C/C(=C(/O)CN1CCCCC1)c1nc(-c2ccc(Cl)cc2)cs1	-110*
C/C(=N\NC(=O)c1c(Br)c(C)nn1C)c1ccc(NC(=O)c2ccoc2C)cc1	-106*
Cc1ccc(NC(=S)NNC(=O)c2ccco2)cc1	-74*
NC(=O)COc1ccc2cc(-c3ccccc3)c(=O)oc2c1	-87*
CC1CCc2nc(NC(=O)C3CC3)sc2C1 (stereo not given)	-138*
CC(=O)Nc1ccc(-c2csc(NC(=O)C3=COCCO3)n2)cc1	-115*
O=C(Nc1nc(-c2nc3ccccc3s2)cs1)C1CC1	-96*
Cc1ccccc1-c1cc2nc(C)c(C)c(=O)n2[nH]1	-101*
N/C(=N\OC(=O)COc1ccc2ccccc2c1Br)c1ccccn1	-107*
CCOC(=O)c1cnn(-c2ccccn2)c1N	-116*
Cc1cc(C)n(-c2ncc(-c3ccccc3)nn2)n1	-69*
SMILES	aSyn 5UTR act
Clc1ccc(-c2noc(CN3CCCC3)n2)cc1	-86*
Cn1c(NC(=O)c2ccc(F)cc2)nc2ccccc21	-103*
COc1ccc(/C=C/C(=O)c2ccc([N+](=O)[O-])o2)cc1	-62*
COc1cccc(-c2nnc(NC(=O)c3cccs3)s2)c1	-119*
COCCCNC(=S)NC(=O)c1ccc(C)cc1	-125*
Cc1nc(SCC(=O)Nc2nc3ccccc3s2)c(C#N)c(C)c1C	100
CCOC(=O)Cc1csc(NC(=O)c2cccs2)n1	-176*
O=C(N/N=C/c1ccc[nH]1)c1ccc(COc2cccc3cccnc23)cc1	104
O=C(c1ccc(F)cc1)c1cc2ccc(O)cc2oc1=O	-62*
CCCc1ccc(OCc2nc(-c3ccc(NC(=O)c4ccco4)cc3)no2)cc1	-119*
CCCCCCCCCCCCCCCCn1cc[n+](C)c1	141
O=C(O)c1ccc(N/N=C/c2ccc(-c3cc(Cl)ccc3Cl)o2)cc1	-156*
Nc1nc(-c2cc(O)ccc2[N+](=O)[O-])cc(-c2ccccc2)c1[N+](=O)[O-]	-120*
O=C(NCCSCc1ccco1)Nc1cccc(Cl)c1	-126*
O=C(COc1ccccc1Cl)Nc1ccc2oc(=O)ccc2c1	-72*
Cc1ccc2c(c1)C(c1ccncc1)=NNC(c1ccccc1)=N2	-127*
CCC(=O)Nc1nc2ccc3nc(C)sc3c2s1	-151*
S=C(NCCN1CCOCC1)N/N=C/c1c2ccccc2cc2ccccc12	-74*
COc1ccc(C(=O)OCCc2ccc(O)cc2)cc1	-179*
Oc1ccc(/C=N/Nc2ccc3ccccc3c2)c(O)c1	-135*
Cc1ccc(OCCCN2CCOCC2)c([N+](=O)[O-])c1	-82*
O=C(Nc1nc(-c2ccc(F)cc2)cs1)C1CCCO1 (stereo not given)	-97*
N#Cc1ccc(-c2ccc(Cl)cc2)nc1SCC(=O)c1cccc(Cl)c1	-81*
CCc1nc2ccc(C(=O)O)cc2nc1CC	-63*
CCc1ccc(-c2nc(CCl)cs2)cc1	-123*
SMILES	aSyn 5UTR act
O=C(Nc1ccc2nc(-c3ccco3)[nH]c2c1)c1ccco1	-118*
Cc1nc(-c2ccc([N+](=O)[O-])cc2)nc2[nH]ccc(=O)c12	-202*
COc1ccc(NC(=O)c2oc3ccccc3c2C)c(OC)c1	-216*
Cc1cc(N2CCOCC2)ccc1/C=C1/SC(=O)NC1=O	-67*
CSc1ccc(CNc2ccc(C)c(C)c2)cc1	-139*
Cc1nc(NC(=O)c2ccc(F)cc2)sc1C(=O)Nc1ccc2c(c1)CCC2	-99*
CCOC(=O)c1sc(NC(=O)Nc2ccc(Cl)cc2)cc1C	-135*
CCCCn1cnc2c(sc3nc4c(cc32)CSC(C)(C)C4)c1=O	-104*
N#C/C(=C\c1cccs1)C(=O)Nc1ccccn1	-75*
COC(=O)Oc1ccc(/C=C/C(=O)OC(C)C)cc1OC(=O)OC	-127*
COc1ccccc1/C=C/C(=O)c1ccccc1	-155*
O=C(c1cc(COc2ccc(F)cc2Cl)on1)N1CCCCCC1	-116*
